Shown are actives, neighbours in structure and some others; about 3.3% of the full set was active somewhere.
Smad3 FoxH1 inh = blocks human Smad3 binding to FoxH1 peptide. P84022. TR-FRET Smad3/Dy647-FoxH1 peptide binding, europium anti-His. inhibition, % at 25 µM. hit rate 0.29% among 88,000. AID 630;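 active = compounds that reduce the energy-transfer binding signal between the protein and its labelled peptide by more than half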;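 also: 0% = Smad3 plus labelled peptide maximal FRET and 100% = peptide-only background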
Target sequence (P84022 whole entry, looked up): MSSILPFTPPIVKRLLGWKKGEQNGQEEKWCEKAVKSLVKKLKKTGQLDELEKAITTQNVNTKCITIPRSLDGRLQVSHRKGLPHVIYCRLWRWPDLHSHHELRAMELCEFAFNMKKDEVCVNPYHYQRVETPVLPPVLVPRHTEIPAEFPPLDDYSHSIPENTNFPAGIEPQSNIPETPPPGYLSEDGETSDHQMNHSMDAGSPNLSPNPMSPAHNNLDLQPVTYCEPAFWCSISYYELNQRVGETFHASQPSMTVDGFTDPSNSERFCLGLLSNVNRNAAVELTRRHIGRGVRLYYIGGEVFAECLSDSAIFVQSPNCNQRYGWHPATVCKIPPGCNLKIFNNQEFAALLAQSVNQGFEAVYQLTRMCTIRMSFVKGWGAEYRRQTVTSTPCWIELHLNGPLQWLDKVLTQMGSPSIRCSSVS
ERa coact pot = ER-alpha (human) coactivator binding potentiation | coactivator binding (% of control), % at 25.6 µM | P03372 | TR-FRET ERalpha-LBD/SRC-Cy5 coactivator binding, 2 h; 100 = basal binding, no effect | hit rate 1.3% among 86,000 | AID 639; in the data active = activity above about 200%;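 also: binding measured in presence of low estradiol as agonist stimulus; 0% = peptide alone without receptor and 100% = receptor with peptide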
ERb SRC1 inh = ER-beta (human) coactivator binding inhibition; inhibition, % at 25.6 µM; TR-FRET ER-beta LBD / SRC1-Cy5 peptide binding; receptor agonist-loaded with 1 µM estradiol; AID 633; hit rate 1.3% among 86,000;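 active = compounds whose percent inhibition of the receptor-coactivator binding signal exceeds about 50% in the single-dose screen, limit read from the data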;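 also: 0% = receptor plus peptide wells without compound and 100% = peptide-only wells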
ERa SRC1 inh = ER-alpha (human) coactivator binding inhibition. P03372. TR-FRET ER-alpha LBD / SRC-1 peptide, estradiol-bound. inhibition, % at 25.6 µM. hit rate 1.7% among 86,000. AID 629; in the data active = inhibition above about 50%;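 also: 0% = receptor plus peptide control and 100% = peptide only without receptor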
FAK inh = FAK (human) kinase inhibition; Q05397; biochemical FAK kinase activity assay; inhibition, %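 (tested at 7 µM)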; hit rate 0.84% among 97,000; in the data active = inhibition above about 19%;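 also: 0% = DMSO and 100% = reference compound high control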
Calb biofilm kill = kills Candida albicans biofilms. inhibition, % at 6 µM. hit rate 0.14% among 85,000. C. albicans biofilm + clotrimazole, Alamar Blue;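 active = inhibition above 20%; inactive = inhibition below 20%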;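 also: preformed 24 hr biofilms exposed to compound for 48 hr; 0% = biofilm without compound and 100% = blank killed by clotrimazole plus chlorhexidine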
* marks the source's active call; other numbers are inactive results; [ ] = another dose, or the depositor's remark.

How did NC[C@H]1O[C@H](n2cnc3c(=O)[nH]c(N)nc32)[C@@H](O)[C@@H]1O do in these assays?
Smad3 FoxH1 inh: -6

How did CC1(C)O[C@@H]2[C@@H](CO[C@H]2c2[nH]nc3c(=O)[nH]c(=O)[nH]c23)O1 do in these assays?
Smad3 FoxH1 inh: -14

How did Nc1nc(-c2cc(-c3cccc4ccccc34)nc(N)n2)cc(-c2cccc3ccccc23)n1 do in these assays?
Smad3 FoxH1 inh: 10

Results for O=CNC1CCCc2c1[nH]c1ccc(Cl)cc21 (centres undefined) ?
Smad3 FoxH1 inh: 7; ERa coact pot: 101; ERb SRC1 inh: -10; ERa SRC1 inh: 0; FAK inh: 1; Calb biofilm kill: 6

What do the screens show for `COc1ccc(Cn2c3nc4ccccc4nc3c3c(=O)n(Cc4ccco4)c(C)nc32)cc1`?
Smad3 FoxH1 inh: 16; ERa coact pot: 138; ERb SRC1 inh: 60*[fluorescence artefact?]; ERa SRC1 inh: 75*; Calb biofilm kill: 4

What do the screens show for `Cc1cc(O)c(C(C)C)cc1CN1CCCCC1`?
Smad3 FoxH1 inh: 18

Results for CC(=O)c1c(C)nc(-c2ccc3c(c2)OCO3)n1O ?
Smad3 FoxH1 inh: 10; ERa coact pot: 667*[fluorescence artefact?]; ERb SRC1 inh: 1; ERa SRC1 inh: -5; FAK inh: 2; Calb biofilm kill: 3

How did CSC(=O)CC(=O)NC(=O)c1ccccc1 do in these assays?
Smad3 FoxH1 inh: -2; ERa coact pot: 102; ERb SRC1 inh: 0; ERa SRC1 inh: 0; FAK inh: 0; Calb biofilm kill: 12

How did Cc1cc(C)c(NC(=O)c2cc3c(nc4sccn43)s2)c(C)c1 do in these assays?
Smad3 FoxH1 inh: -8; ERa coact pot: 34; ERb SRC1 inh: 55*[fluorescence artefact?]; ERa SRC1 inh: 86*[fluorescence artefact?]; FAK inh: 5; Calb biofilm kill: -4

How did Cc1ccc(S(=O)(=O)Cc2ccc(C(=O)N3CCc4ccccc4C3)o2)cc1 do in these assays?
Smad3 FoxH1 inh: 5; ERa coact pot: 50; ERb SRC1 inh: 76*; ERa SRC1 inh: 78*[fluorescence artefact?]; FAK inh: 16; Calb biofilm kill: 8

What do the screens show for `O=S(=O)(NCc1csc(-c2ccccc2)n1)c1ccc(Cl)s1`?
Smad3 FoxH1 inh: -6; ERa coact pot: 93; ERb SRC1 inh: 6; ERa SRC1 inh: -9; Calb biofilm kill: 7

How did Cc1cc(C)c2cc3c(ccn3C3OC[C@H](O)[C@H](O)[C@H]3O)cc2n1 (some centres undefined) do in these assays?
Smad3 FoxH1 inh: 4; ERa coact pot: 83; ERb SRC1 inh: 52*[fluorescence artefact?]; ERa SRC1 inh: 18; FAK inh: 8; Calb biofilm kill: 1

Results for N#C/C(=C(/O)COC(=O)Cc1c[nH]c2ccccc12)c1nc2ccccc2[nH]1 ?
Smad3 FoxH1 inh: 10; ERa coact pot: 59; ERb SRC1 inh: 11; ERa SRC1 inh: 29; FAK inh: 9; Calb biofilm kill: 6

What do the screens show for `C/C(=N\[N-]C(=[SH+])SCc1ccccc1)c1ccccn1.[Cl][Cu]`?
Smad3 FoxH1 inh: 81*

What do the screens show for `CCOc1ccc2cc(C#N)c(SCC(=O)NC(C)CC)nc2c1` (centres undefined)?
Smad3 FoxH1 inh: 12; ERa coact pot: 337*[fluorescence artefact?]; ERb SRC1 inh: 45; ERa SRC1 inh: 41; FAK inh: -3; Calb biofilm kill: 7

What do the screens show for `CN(C)CCn1c(C(=O)Nc2ccccc2)cc2ccccc21`?
Smad3 FoxH1 inh: 15; ERa coact pot: 129; ERb SRC1 inh: -1; ERa SRC1 inh: 2; FAK inh: -2; Calb biofilm kill: 7

What do the screens show for `COc1cccc(C(=O)Nc2nc(-c3ccc(S(=O)(=O)N4CCOCC4)cc3)cs2)c1`?
Smad3 FoxH1 inh: 6; ERa coact pot: 463*[fluorescence artefact?]; ERb SRC1 inh: 5; ERa SRC1 inh: -34; FAK inh: 2; Calb biofilm kill: 2

What do the screens show for `COc1ccccc1C1NC(=O)NC(C)=C1C(C)=O` (centres undefined)?
Smad3 FoxH1 inh: 0; ERa coact pot: 117; ERb SRC1 inh: -4; ERa SRC1 inh: -3; FAK inh: 2; Calb biofilm kill: -5

Results for CCOC(=O)c1c(Nc2nc(C)c(C(=O)NC)s2)sc(C)c1C ?
Smad3 FoxH1 inh: 10; ERa coact pot: 97; ERb SRC1 inh: 19; ERa SRC1 inh: 69*; FAK inh: -2; Calb biofilm kill: 2

Results for Cc1cc(C)cc(C(=N)c2ccccc2Cc2cccc3ccccc23)c1 ?
Smad3 FoxH1 inh: 6

What do the screens show for `Cc1ccc(NC(=O)CSc2nnc(Cn3c(=O)sc4ccccc43)n2C)cc1Cl`?
Smad3 FoxH1 inh: 4; ERa coact pot: 360*; ERb SRC1 inh: 35; ERa SRC1 inh: 38; Calb biofilm kill: 11

What do the screens show for `CCOc1ccc(N=C2NC(=O)S/C2=C\c2ccc(OC)cc2)cc1`?
Smad3 FoxH1 inh: 3; ERa coact pot: 194; ERb SRC1 inh: 50*; ERa SRC1 inh: 67*; FAK inh: 19; Calb biofilm kill: 5

What do the screens show for `CCNC(=O)c1c(O)c2ccccc2[nH]c1=O`?
Smad3 FoxH1 inh: 6; ERa coact pot: 136; ERb SRC1 inh: 4; ERa SRC1 inh: 4; Calb biofilm kill: 3

How did OC1(c2cccc(C(F)(F)F)c2)CCNCC1 do in these assays?
Smad3 FoxH1 inh: -7; ERa coact pot: 86; ERb SRC1 inh: 70*[fluorescence artefact?]; ERa SRC1 inh: 16; FAK inh: -1; Calb biofilm kill: 11

How did COC(=O)c1sc2ncn(-n3c(C)ccc3C)c(=O)c2c1C do in these assays?
Smad3 FoxH1 inh: 60*; ERa coact pot: 106; ERb SRC1 inh: -16; ERa SRC1 inh: -6; FAK inh: -1; Calb biofilm kill: 5

How did CSc1cc(-c2ccc(Cl)cc2)n(Cc2ccccc2)c(=O)c1C#N do in these assays?
Smad3 FoxH1 inh: -16; ERa coact pot: 164; ERb SRC1 inh: 35; ERa SRC1 inh: 54*[fluorescence artefact?]; FAK inh: -1; Calb biofilm kill: -1

What do the screens show for `COc1ccc(-c2ccc(-c3noc(-c4cccs4)n3)c(OC)n2)cc1`?
Smad3 FoxH1 inh: 3; ERa coact pot: 474*; ERb SRC1 inh: 29; ERa SRC1 inh: 37; FAK inh: -31; Calb biofilm kill: -2

Results for COc1ccccc1-c1nc2n(n1)C(c1ccc(Cl)cc1)C(C(N)=O)=C(C)N2 (centres undefined) ?
Smad3 FoxH1 inh: -6; ERa coact pot: 83; ERb SRC1 inh: 31; ERa SRC1 inh: 23; FAK inh: 0; Calb biofilm kill: 4

Results for Cc1ccc(C(C(=O)NC2CCCCC2)N2CCN(C(=O)c3ccco3)CC2)cc1 (centres undefined) ?
Smad3 FoxH1 inh: 1; ERa coact pot: 100; ERb SRC1 inh: -5; ERa SRC1 inh: -2; FAK inh: 0; Calb biofilm kill: 5

What do the screens show for `CCOC(=O)N1CCC(NC(=O)Cn2ncn3c(cc4sc(CC)cc43)c2=O)CC1`?
Smad3 FoxH1 inh: -106; ERa coact pot: 112; ERb SRC1 inh: 57*[fluorescence artefact?]; ERa SRC1 inh: 44; Calb biofilm kill: -3

Source: PubChem BioAssay (several laboratories)
